In the library only some 2.6% were active in any assay of this set; here they are far more common.
KKLEB cytotox – reduces viability of KKLEB cystic fibrosis airway cells; KKLEB CF airway cells viability, ATPlite luminescence, overnight; stronger effect = lower value; cells stimulated with P. aeruginosa culture filtrate; activity change (cytotoxicity), % at 5 µM; 360,000 compounds, 0.36% hits; AID 602141;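 active = corrected activity change at or below -50% at 5 µM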
Shn3 3UTR inh – reduces Shn3 3'UTR luciferase signal in osteoblasts; Clone20 osteoblast Shn3 3'UTR firefly luciferase, 24 h; inhibition, % at 12.5 µM; 360,000 compounds, 0.52% hits;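 active = mean inhibition of at least 75% with every replicate also reaching 75%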;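 note: 0% = median of neutral control wells and 100% = pilot-screen positive control compound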
CF NFkB inh – blocks PAF-induced NF-kB reporter in cystic fibrosis cells; KKLEB NF-kB-GFP reporter, GFP fluorescence overnight; inhibition, % at 5 µM; 360,000 compounds, 0.86% hits;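 active = at least 50% inhibition at 5 µM, scaled per plate between neutral and stimulator controls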;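 note: PAF is a Pseudomonas aeruginosa culture filtrate used as stimulus; plate controls were PAF-stimulated DMSO wells for no effect and unstimulated DMSO wells for full effect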
HIF-2a inh – HIF-2a inhibition. 786-0 RCC cells HIF-2a reporter, luciferase luminescence, overnight. inhibition, % at 18.8 µM. 360,000 compounds, 0.72% hits. AID 624352;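 active = inhibition of the luminescence signal of 40% or more relative to plate controls, in a single-dose primary screen at 18.75 µM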
Peg3 promoter – reduces Peg3 promoter-driven luciferase expression in HeLa; HeLa PEG-Prom luciferase reporter, luminescence, overnight; inhibition, % at 20 µM; 360,000 compounds, 1.7% hits;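 active = inhibition of at least 50% at 20 µM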
* marks the source's active call; other numbers are inactive results; ? = inconclusive; ! = a repeat was not active.

SMILES	KKLEB cytotox	Shn3 3UTR inh	CF NFkB inh	HIF-2a inh	Peg3 promoter
NNC(=O)Cn1c(-c2ccccc2)cc(=O)n2ncnc12	5.0	-32.5	-16.4	18.3	0.8
CC1(C(=O)NS(=O)(=O)c2ccc(Br)cc2)CCN1C(=O)CCc1cccs1 (stereo not drawn)	-1.2	-17.5	4.0	7.3	0.8
CC(C)c1ccccc1-n1c(SCC(=O)N2CCc3ccccc3C2)nc2ccccc2c1=O	-6.8	95.7*	8.5	24.9	37.8
O=C1C=C(C2CCCCC2)C(=O)c2ccccc21	18.3	-40.0	71.1*	0.6	11.5
COc1ccccc1-c1nc2c(c(SCC(=O)N3CCCCC3)n1)Cc1c(CO)cnc(C)c1O2	1.8	12.5	9.5	8.0	29.8
CC(=O)c1cccc(NC(=O)C(Sc2ncnc3ccccc23)c2ccccc2)c1 (stereo not drawn)	-12.2	-17.3	6.2	-13.2	-47.8
CCN(CC)C(=S)SSC(=S)N(CC)CC	4.8	-2.5	-20.8	27.8	68.0*
CC1(C)NC(=O)N(CC(=O)OCC(=O)c2ccc(Cl)s2)C1=O	13.0	1.0	0.9	-9.8	-7.4
CN(C)c1ccc(Cc2ccc(N(C)C)cc2)cc1	-4.8	-6.1	4.3	-36.3	-9.7
CCCCCCN1C[C@H](n2cc(COC(=O)c3ccccc3)nn2)[C@@H](O)C[C@@H]1c1ccccc1	-11.5	18.1	23.7	8.0	13.0
N=c1n(CCN2CCCCC2)c2ccccc2n1CC(O)c1cccc(Br)c1 (stereo not drawn)	-23.0	68.0	20.4	-6.7	109.8*
Cc1cccnc1C(NC(=O)C1CCN(Cc2ccc(Cl)cc2)CC1)c1ccccc1 (stereo not drawn)	-6.4	10.3	13.2	-2.8	12.7
N#C/C(=C/c1ccc(-c2ccc([N+](=O)[O-])cc2)o1)c1nnc(N2CCOCC2)n1-c1ccccc1	-3.0	2.9	-19.4	-7.7	66.8*
Cc1ccc(S(=O)(=O)/N=C2/C=C(C3C(=O)CC(C)(C)CC3=O)C(=O)c3ccccc32)cc1	3.0	-59.4	-1.6	-89.8	-132.8
CCC(CO)Oc1cc(NCc2ccncc2)c2ncn(C(C)C)c2c1 (stereo not drawn)	9.1	-23.6	-4.4	6.3	5.9
CC12CNCC(C)(CN(C(c3ccccc3)c3ccccc3)C1)C2	-5.5	-55.0	5.1	-0.7	81.2*
CCCSc1nnc(CSc2nc3ccccc3s2)n1-c1ccccc1	-4.9	87.3*	9.3	9.5	29.7
CN(CCC#N)C(=O)COC(=O)c1ccccc1OCc1ccccc1Cl	5.1	7.6	-1.1	16.0	-4.9
COc1ccc(-c2cc(-c3ccc(OC)cc3)c(C#N)c(SC)n2)cc1	-25.7	-26.0	50.1*	10.3	33.2
CC(=O)OCC(=O)[C@@]1(O)CCC2C3CCC4=CC(=O)CCC4(C)C3C(=O)CC21C (stereo partly drawn)	1.5	-14.5	7.2	7.6	10.5
CN(C)S(=O)(=O)c1cccc(NC(=S)Nc2cccc3cnccc23)c1	-3.5	76.4	73.1*	-7.7	7.4
CC(C)CN1CCC(CN2CCNC(=O)C2=O)CC1	-2.5	-5.8	-10.2	-6.3	-0.8
COc1ccc(CN(CCN(C)C)c2ccccn2)cc1	-5.8	1.3	21.4	-1.7	-10.3
COc1cccc2c(C)nc(Nc3nc(CSc4nnc(C)s4)cc(=O)[nH]3)nc12	11.0	2.8	-5.4	13.6	76.5*
COc1ccc(-c2cc3c(=O)n(CC(=O)NCCCN4CCN(Cc5ccccc5)CC4)ncn3n2)cc1	-41.2	70.7	2.9	-41.1	-75.2
SMILES	KKLEB cytotox	Shn3 3UTR inh	CF NFkB inh	HIF-2a inh	Peg3 promoter
Cc1cc2nc(-c3ccc(SCC(=O)Nc4ccc(S(=O)(=O)N5CCCC5)cc4)nc3)[nH]c2cc1C	-53.7*	-31.3	23.3	-193.5	-78.0
CCCC(C)NC(=O)CSCc1ccc(OC)cc1 (stereo not drawn)	0.3	2.3	11.3	17.1	18.3
O=c1[nH]c(=O)n(Cc2ccccc2)c2nc(-c3ccc(Oc4ccc(F)cc4)c([N+](=O)[O-])c3)n(CCO)c12	-2.9	3.3	-22.2	20.5	63.1*
CC(C)c1ccc2c(c1)CC[C@H]1[C@](C)(CN)CCC[C@]21C	-16.9	-3.9	21.3	-67.7	89.7*!
C#CCN(C[C@@H]1[C@@H](OC(=O)NCc2ccccc2F)[C@@H](OC(=O)NCc2ccccc2F)CN(C(=O)OC(C)C)N1C(=O)OC(C)C)S(=O)(=O)c1ccc(C)cc1	5.9	21.6	31.7	-6.9	2.8
CCCC1CCC(C(=O)n2nc(N)c3cc4ccc(OC)cc4nc32)CC1 (stereo not drawn)	3.0	-1.6	35.9	15.5	9.0
COc1ccc(/C=N/Nc2nc(Nc3ccccc3)nc(N3CCCC3)n2)cc1[N+](=O)[O-]	7.3	13.1	-19.3	-6.6	60.2*
CN(C)CCN(C(=O)/C=C/c1cccs1)c1nc2c(F)cc(F)cc2s1	-30.7	54.7	31.8	7.3	105.8*
CCOC(=O)C1CCN(C(=O)C(C)N(c2ccc(Oc3ccccc3)cc2)S(C)(=O)=O)CC1 (stereo not drawn)	-1.2	87.1*	0.2	9.6	17.1
O=C(N/N=C/c1ccc(Cl)cc1)C1CC12CCC2 (stereo not drawn)	4.5	-23.3	1.1	-212.9	-197.5
C/C(=N\Nc1ccc(C(=O)c2c(C)cc3ccccn23)cc1[N+](=O)[O-])c1ccc(O)cc1	-61.9*	57.0	68.7*	11.7	25.9
O=C1CSC(c2ccc3c(c2)OCO3)N1c1ccc(Oc2ccccc2)cc1 (stereo not drawn)	-97.0*	-1.7	3.7	26.3	12.4
CC(C)Cc1nnc(NC(=O)CSc2nc(O)c(Cc3ccccc3)c(=O)[nH]2)s1	-11.3	-0.4	6.0	15.6	-0.1
Oc1ccc(/C=N/Nc2nc(N3CCCC3)nc(N3CCCC3)n2)cc1O	15.0	92.6*	-32.4	5.9	10.1
Cc1nc(Nc2nc(-c3ccccc3)cc(=O)[nH]2)nc2ccccc12	-0.4	-20.4	-154.0	-229.3	63.9*
CCN1/C(=C/c2ccc3cc(C)ccc3[n+]2CC)Sc2cc(C)ccc21	-11.0	?	-433.9	63.3*	97.3*
Cc1cc(-n2c(C)cc(C(=O)CSc3nncn3C)c2C)no1	1.5	90.4*	-12.5	-32.8	-1.1
COc1ccc(CNC(=O)CS(=O)CC(=O)O)cc1OC (stereo not drawn)	-5.0	-4.8	7.6	11.6	5.2
COc1cc([C@@H]2c3cc4c(cc3[C@H](O)[C@H]3COC(=O)[C@H]23)OCO4)cc(OC)c1OC	-27.8	10.3	51.0*	28.5	-33.0
CC(C)N1CCN(c2ccc(OCC3COC(Cn4cncn4)(c4ccc(Cl)cc4Cl)O3)cc2)CC1 (stereo not drawn)	-4.7	95.2*	6.2	6.3	46.5
